Consider 30 compounds from PubChem BioAssay.

The nature of test [1]: Brca1-Bard1 BiLC signal decrease – luminescence, single concentration, counter-screen for Mdm2/MdmX interaction inhibitor project, confirmation (AID 504668; call rule not given here). As to conditions: Brca1/Bard1 bimolecular luciferase complementation counterscreen, at 8 µM, stronger effect = higher value.
Test [2] is described as follows: inhibition of PEG-3 promoter luciferase signal – cell-based, HeLa, luciferase reporter, single concentration, confirmation (AID 602417;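 active = at 20 µM dose, 40% or more inhibition averaged across four replicates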). As to conditions: HeLa PEG-Prom luciferase reporter, luminescence, overnight; at 20 µM; stronger effect = higher value.
The target of test [3] is PEG-3 (UniProt Q6IN02). Put plainly: inhibition of PEG-3 promoter-driven reporter – cell-based, HeLa, luciferase, CREF/GAPDH counter-screen panel, dose response (AID 624167). As to conditions: CREF/GAPDH counter-screens; HeLa PEG-Prom luciferase reporter, overnight, run 1, dose range 1, at 100 µM (top of the series) unless noted.
The target in test [4] is PEG-3 (UniProt Q6IN02). Described as above. The following applies: CREF/GAPDH counter-screens; HeLa PEG-Prom luciferase reporter, overnight, run 2, dose range 1, at 100 µM (top of the series) unless noted.
Test [5] relates to Rat fibroblasts (CREF). Described as above. As to conditions: CREF/GAPDH counter-screens; run 1, dose range 1, at 100 µM (top of the series).
The subject of test [6] is Rat fibroblasts (CREF). The test is described as above. The following applies: CREF/GAPDH counter-screens; run 2, dose range 1, at 100 µM (top of the series).
A short description of test [7]: lowers stimulated NF-kB luciferase signal in Jurkat – cell-based, luminescence, single concentration, T-cell NF-kB inhibitor project, confirmation (AID 435020;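 active = inhibition reaching about 45% at 4 µM in either replicate, limit read from the data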;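 also: plate controls were PMA/ionomycin stimulated DMSO wells for no effect and unstimulated DMSO wells for full effect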). As to conditions: PMA/ionomycin-induced, 16 h, at 4 µM, stronger effect = higher value.
Test [8] is described as follows: PPC-1 cell viability loss – ATP content luminescence, cytotoxicity control for TRAIL apoptosis potentiator project, confirmation (AID 1447).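 Also: 0% = DMSO-treated cells and 100% = wells holding medium but no cells.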 The following applies: PPC-1 viability, ATPlite luminescence, overnight; at 5 µM; stronger effect = higher value.
Test [9] addresses Tumor necrosis factor receptor superfamily member 10B (Homo sapiens) (UniProt O14763). Put plainly: viability loss of caspase-8 NB7 cells with TRAIL – with/without TRAIL, luminescence panel, confirmation (AID 651596; in the data active = activity above about 50%). The following applies: NB7 neuroblastoma + caspase-8, TRAIL sensitization, NB7 Caspase-8, with TRAIL, mean of runs, at 10 µM, stronger effect = higher value.
Experiment in test [10]: as above
As to conditions: NB7 neuroblastoma + caspase-8, without TRAIL, NB7 Caspase-8, without TRAIL, mean of runs, at 10 µM.

Test [11] deals with Sentrin-specific protease 8 (Homo sapiens) (UniProt Q96LD8). Put plainly: human SENP8 peptidase blockers, hit retest – biochemical, luminescence, single concentration, confirmation (AID 488912;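 active = mean inhibition across replicates above about 50%, limit read from the data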). The following applies: Recombinant SENP8, Z-RLRGG-aminoluciferin luminescence, 60 min; at 12.5 µM; stronger effect = higher value.
Test [12] deals with Sentrin-specific protease 6 (Homo sapiens) (UniProt Q9GZR1). Description: inhibition of human SENP6 catalytic domain – biochemical, luminescence, single concentration, confirmation (AID 488915;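 active = mean inhibition above about 50% in the one-dose retest, limit read from the data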). As to conditions: recombinant SENP6, Z-RLRGG-aminoluciferin luminescence; at 12.5 µM; stronger effect = higher value.
In test [13] the target is Sentrin-specific protease 7 (Homo sapiens) (UniProt Q9BQF6). Put plainly: human SENP7 peptidase blockers, hit retest – biochemical, luminescence, single concentration, confirmation (AID 488917;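 active = mean inhibition above about 50% in the one-dose retest, limit read from the data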). As to conditions: recombinant SENP7, Z-RLRGG-aminoluciferin luminescence, 40 min; at 12.5 µM; stronger effect = higher value.
The target in another test is Caspase-3 (Homo sapiens) (UniProt P42574). Put plainly: human caspase-3 activity blockade, out-of-family – biochemical, single concentration, selectivity assay for SENP inhibitor project, confirmation (AID 488918;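 active = mean inhibition above about 50%, limit read from the data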;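 also: plate controls were enzyme with DMSO for no effect and wells without caspase-3 for full effect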). The following applies: purified caspase-3, Z-DEVD-aminoluciferin luminescence, 60 min; at 12.5 µM; stronger effect = higher value.
Test [14] is described as follows: Ultra-Glo luciferase signal interference – biochemical, single concentration, SENP8 reaction pre-completed, artefact control for SENP inhibitor project, confirmation (AID 488919;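 active = mean inhibition above about 50% when retested at one dose, limit read from the data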;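 also: plate controls were DMSO wells with completed reaction for no effect and substrate without enzyme for full effect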). As to conditions: Pre-incubated SENP8/Z-RLRGG-aminoluciferin, luciferase luminescence interference; at 12.5 µM; stronger effect = higher value.
A short description of test [15]: HIF-2a driven luciferase blockers, single dose – luminescence, 786-0 RCC cells, confirmation (AID 651580;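 active = mean inhibition across four replicates of at least 40 percent at the single tested concentration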). The following applies: HIF-2a luciferase reporter luminescence, overnight, at 18.8 µM, stronger effect = higher value.
Test [16] in a line: HIF-1a luciferase reporter signal reduction – MiaPaCa-2 cells, single concentration, counter-screen for HIF-2a inhibitor project, confirmation (AID 651589;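 active = mean inhibition of the reporter signal across four replicates at the single tested dose of 50% or more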). As to conditions: MiaPaCa-2 HIF-1a luciferase reporter, desferoxamine, overnight; at 18.8 µM; stronger effect = higher value.
The target of test [17] is Protein Mdm4 (Homo sapiens) + E3 ubiquitin-protein ligase Mdm2 (Homo sapiens) (UniProt O15151+Q00987). Description: human Mdm2/MdmX binding disruption – cell-based, luminescence, single concentration, set 2, confirmation (AID 504601;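 active = mean inhibition of the luminescence signal across two replicates at or above 26 percent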). The following applies: SaOS-2 split-luciferase Mdm2/MdmX complementation, at 8 µM, stronger effect = higher value.
A short description of test [18]: NF-kB reporter suppression in CF airway cells – cell-based, GFP fluorescence, single concentration, confirmation (AID 602472; in the data active = inhibition above about 40%;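 also: stimulus PAF is a Pseudomonas aeruginosa filtrate and not platelet activating factor; plate controls were DMSO wells with stimulus for no effect and unstimulated DMSO wells for full effect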). As to conditions: KKLEB CF airway cells, PAF-induced NF-kB-GFP fluorescence, overnight; at 5 µM; stronger effect = higher value.

The list shows a part of the results. Activity calls are given as the source filed them.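 The calls were made as follows, unless noted: active = reconfirmed compounds whose average cytotoxicity reaches 50% or more; inactive = the rest.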

Sequence of Tumor necrosis factor receptor superfamily member 10B (Homo sapiens) (O14763 whole entry, looked up): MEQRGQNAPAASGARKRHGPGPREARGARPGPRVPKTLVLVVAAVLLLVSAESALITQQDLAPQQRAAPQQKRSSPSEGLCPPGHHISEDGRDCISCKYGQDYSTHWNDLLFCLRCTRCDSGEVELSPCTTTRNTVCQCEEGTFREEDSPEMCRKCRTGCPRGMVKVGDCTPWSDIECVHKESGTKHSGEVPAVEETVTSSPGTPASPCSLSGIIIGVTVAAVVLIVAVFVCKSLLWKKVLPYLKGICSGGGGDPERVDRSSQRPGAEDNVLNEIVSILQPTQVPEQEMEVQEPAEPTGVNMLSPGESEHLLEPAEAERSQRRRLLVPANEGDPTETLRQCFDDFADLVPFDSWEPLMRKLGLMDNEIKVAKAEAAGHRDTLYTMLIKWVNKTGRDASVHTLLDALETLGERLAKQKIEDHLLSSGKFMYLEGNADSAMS
Sequence of Sentrin-specific protease 7 (Homo sapiens) (Q9BQF6 706-1050 limits assumed): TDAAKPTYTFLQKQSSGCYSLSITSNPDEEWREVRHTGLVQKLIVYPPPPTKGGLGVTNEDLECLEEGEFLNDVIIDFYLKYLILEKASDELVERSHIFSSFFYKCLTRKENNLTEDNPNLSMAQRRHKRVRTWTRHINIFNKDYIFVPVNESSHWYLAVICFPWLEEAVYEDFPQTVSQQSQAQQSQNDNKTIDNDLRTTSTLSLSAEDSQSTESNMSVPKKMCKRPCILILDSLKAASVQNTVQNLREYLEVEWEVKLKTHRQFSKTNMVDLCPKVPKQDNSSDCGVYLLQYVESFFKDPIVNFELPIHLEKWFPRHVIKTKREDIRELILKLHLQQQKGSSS
Sequence of Sentrin-specific protease 8 (Homo sapiens) (Q96LD8 whole entry, looked up, the tested form may be a part): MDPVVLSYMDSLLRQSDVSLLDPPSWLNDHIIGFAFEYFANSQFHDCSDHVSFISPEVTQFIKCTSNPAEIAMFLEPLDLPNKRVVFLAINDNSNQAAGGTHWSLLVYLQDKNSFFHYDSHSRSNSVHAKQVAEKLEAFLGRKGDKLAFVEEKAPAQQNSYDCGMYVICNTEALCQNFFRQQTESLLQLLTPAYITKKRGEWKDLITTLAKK
Sequence of Sentrin-specific protease 6 (Homo sapiens) (Q9GZR1 628-1112 limits assumed): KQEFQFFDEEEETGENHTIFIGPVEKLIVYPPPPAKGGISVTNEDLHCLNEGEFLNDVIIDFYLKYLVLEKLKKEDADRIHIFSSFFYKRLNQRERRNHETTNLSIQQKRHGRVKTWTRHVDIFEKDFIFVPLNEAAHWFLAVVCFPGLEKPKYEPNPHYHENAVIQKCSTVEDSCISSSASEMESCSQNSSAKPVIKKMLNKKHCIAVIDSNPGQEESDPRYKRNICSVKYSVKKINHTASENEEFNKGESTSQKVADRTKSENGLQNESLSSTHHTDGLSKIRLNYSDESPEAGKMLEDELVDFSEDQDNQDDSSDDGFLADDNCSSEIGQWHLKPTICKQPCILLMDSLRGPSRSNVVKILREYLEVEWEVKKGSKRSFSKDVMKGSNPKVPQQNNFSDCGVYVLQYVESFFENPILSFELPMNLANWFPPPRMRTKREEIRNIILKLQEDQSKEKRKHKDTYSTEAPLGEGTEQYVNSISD
Sequence of Caspase-3 (Homo sapiens) (P42574 28-227 limits assumed): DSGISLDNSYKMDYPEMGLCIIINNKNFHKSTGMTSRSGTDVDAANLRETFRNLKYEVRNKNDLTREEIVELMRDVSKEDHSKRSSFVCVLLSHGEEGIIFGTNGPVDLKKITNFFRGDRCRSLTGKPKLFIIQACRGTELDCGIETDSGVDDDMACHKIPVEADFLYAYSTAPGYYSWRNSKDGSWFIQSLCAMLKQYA
Sequence of PEG-3 (Q6IN02 whole entry, looked up): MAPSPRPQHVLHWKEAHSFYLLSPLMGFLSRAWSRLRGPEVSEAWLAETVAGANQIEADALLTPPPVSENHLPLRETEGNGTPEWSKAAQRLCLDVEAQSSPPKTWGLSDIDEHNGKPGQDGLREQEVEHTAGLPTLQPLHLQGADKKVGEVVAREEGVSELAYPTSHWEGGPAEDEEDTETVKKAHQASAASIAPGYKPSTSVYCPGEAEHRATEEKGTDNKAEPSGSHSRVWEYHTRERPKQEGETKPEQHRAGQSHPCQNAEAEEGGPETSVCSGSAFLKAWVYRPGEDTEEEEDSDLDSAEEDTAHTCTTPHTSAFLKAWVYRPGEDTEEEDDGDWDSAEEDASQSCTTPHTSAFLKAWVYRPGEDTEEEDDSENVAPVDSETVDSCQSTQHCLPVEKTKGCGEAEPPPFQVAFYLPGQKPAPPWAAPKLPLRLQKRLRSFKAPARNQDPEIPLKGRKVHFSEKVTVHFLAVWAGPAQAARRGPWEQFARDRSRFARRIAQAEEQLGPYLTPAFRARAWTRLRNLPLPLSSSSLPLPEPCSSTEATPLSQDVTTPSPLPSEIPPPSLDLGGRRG
Sequence of Protein Mdm4 (Homo sapiens) + E3 ubiquitin-protein ligase Mdm2 (Homo sapiens) (O15151 whole entry, looked up): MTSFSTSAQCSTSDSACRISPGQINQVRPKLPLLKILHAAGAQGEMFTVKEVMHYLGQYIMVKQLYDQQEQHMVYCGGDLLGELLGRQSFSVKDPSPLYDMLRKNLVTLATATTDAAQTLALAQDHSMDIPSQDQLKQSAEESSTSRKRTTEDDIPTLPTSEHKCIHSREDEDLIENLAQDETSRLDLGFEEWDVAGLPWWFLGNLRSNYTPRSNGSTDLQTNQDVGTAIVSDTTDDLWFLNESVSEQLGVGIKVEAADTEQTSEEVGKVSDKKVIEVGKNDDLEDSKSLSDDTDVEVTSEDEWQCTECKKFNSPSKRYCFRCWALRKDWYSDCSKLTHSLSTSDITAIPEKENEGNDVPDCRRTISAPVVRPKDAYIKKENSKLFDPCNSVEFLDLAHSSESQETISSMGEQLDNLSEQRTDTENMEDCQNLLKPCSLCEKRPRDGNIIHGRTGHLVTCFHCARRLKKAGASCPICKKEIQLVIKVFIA
Sequence of Protein Mdm4 (Homo sapiens) + E3 ubiquitin-protein ligase Mdm2 (Homo sapiens) (Q00987 whole entry, looked up): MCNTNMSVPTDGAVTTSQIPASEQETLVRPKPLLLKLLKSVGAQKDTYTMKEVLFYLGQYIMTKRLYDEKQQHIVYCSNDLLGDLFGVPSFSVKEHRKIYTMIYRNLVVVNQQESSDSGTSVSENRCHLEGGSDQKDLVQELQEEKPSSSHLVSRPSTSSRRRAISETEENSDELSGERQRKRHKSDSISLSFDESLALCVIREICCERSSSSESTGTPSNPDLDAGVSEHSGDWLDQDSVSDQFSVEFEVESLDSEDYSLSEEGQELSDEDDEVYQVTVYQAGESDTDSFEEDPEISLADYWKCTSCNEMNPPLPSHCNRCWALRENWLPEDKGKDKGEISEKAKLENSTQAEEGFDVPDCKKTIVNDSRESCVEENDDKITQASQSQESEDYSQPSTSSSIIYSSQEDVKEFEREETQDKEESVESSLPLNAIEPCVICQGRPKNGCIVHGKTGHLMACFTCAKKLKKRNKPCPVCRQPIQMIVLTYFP

As for `C=CCn1c(C)cc(C2=NNC(=NCC)SC2)c1C`, the inhibition is 24.4% (active) in [1]; 95.2% (active) in [2]; 99.4% with PEG-3 [3]; 98.1% with PEG-3 [4]; 98.4% with Rat fibroblasts (CREF) [5]; 98.1% in the test with Rat fibroblasts (CREF) [6].

As for `COc1ccc(C(=O)/C=C/Nc2ccccn2)cc1`, the inhibition in [2] is 57.9% (active); with PEG-3 [3], 95.5%; with PEG-3 [4], 94.2%; in the test with Rat fibroblasts (CREF) [5], 96.2%; in the test on Rat fibroblasts (CREF) [6] it was 96.7%.

As to `N=c1c2c(-c3ccccc3)c(-c3ccccc3)n(Cc3ccccc3)c2ncn1CCCO`, the inhibition in test [7] was 24.1% (inactive).

`Cc1cccc(NS(=O)(=O)c2ccc(-c3cnc(C4CC4)o3)cc2)c1`: the inhibition in test [7] is 53.5% (active).

`COc1ccc(CS(=O)/C(Cl)=C(/Cl)C(=O)Nc2ccc(OC)nc2)cc1` (centres undefined): the inhibition in test [7] was 95.7% (active).

For the compound `Cc1nc2cc(NC(=O)Nc3cccc(F)c3)ccc2n1C`, the cytotoxicity in [8] is 51.2% (active). Further, the activity came to 72.3% in [9] and 65.2% in [10].

As to `COc1cc(SC)ccc1C(=O)Nc1nc(C)cs1`, the cytotoxicity in test [8] is 95.8% (active). Further, the inhibition in test [11] was 89.6% (active); in test [12] it was 98.7% (active); in test [13], 100% (active); in the test with Caspase-3 (Homo sapiens), 95.3% (active); in [14], 46.2% (inactive); in test [2] it was 83% (active). Further, the inhibition is 92.8% (active) in [15]; 96.9% (active) in test [16]; 96.4% with PEG-3 [3]; 95.2% with PEG-3 [4]; 98.6% in the test with Rat fibroblasts (CREF) [5]; 99.8% in the test with Rat fibroblasts (CREF) [6]. For the same compound, the results for the activity in test [9] and in [10] were 98.2% and 97.8%, respectively.

Consider `CC(=O)Nc1ccc(Nc2c3ccccc3nc3ccccc23)cc1`, for which the inhibition in [7] is 26.9% (inactive).

As for `COc1ccccc1N1CCN(C(=O)c2cc(=O)c3cc(C)cc(C)c3o2)CC1`, the inhibition in test [7] is 54% (active).

For `Clc1ccc(-c2cc(-c3ccccn3)on2)c(Cl)c1`, the cytotoxicity in [8] is 89.7% (active). For the same compound, the inhibition in test [11] is 94.7% (active); in test [12], 95.8% (active); in test [13], 102% (active); in the test with Caspase-3 (Homo sapiens), 94.9% (active); in test [14] it was 32.9% (inactive).

For `CCOc1ccccc1NC(=O)Cn1nnc(C(=O)NCc2cccs2)c1N`, in test [7], the inhibition was 51.6% (active).

For the compound `O=C(NCc1ccc2c(c1)OCO2)c1cc([N+](=O)[O-])ccc1N1CCOCC1`, in test [7], the inhibition is 38.1% (inactive).

As to `Clc1ccc2nc(-c3ccccc3)nc(C(Cl)Cl)c2c1`, the cytotoxicity in test [8] was 76.5% (active). Also, the figures for the inhibition in test [15] and in test [16] were -30.4% (inactive) and 104% (active), respectively.

Take `Cc1ccc(-c2cn3cc(C)ccc3n2)cc1`: the cytotoxicity in [8] is 85.8% (active). Also, the inhibition is 54.3% (active) in [11]; 91.7% (active) in [12]; 101% (active) in test [13]; 95% (active) in the test with Caspase-3 (Homo sapiens); 39.4% (inactive) in test [14]; 29% (active) in test [1]. In addition, the inhibition in test [2] was 82% (active); with PEG-3 [3], 96.6%; with PEG-3 [4], 96.4%; in the test on Rat fibroblasts (CREF) [5], 98.1%; with Rat fibroblasts (CREF) [6] it was 96.8%.

In the case of `Cc1ccc(-c2cc(C(=O)N/N=C/C=C/c3ccco3)c3ccccc3n2)cc1C`, in [8], the cytotoxicity is 56.4% (active). The activity in test [9] was 59.7%; in test [10] it was 70.4%.

`Cn1c(=NC(=O)c2cnccn2)sc2ccccc21`: in [8], the cytotoxicity was 50.8% (active). Besides, the activity in test [9] stood at 57.3%; in test [10], 53.5%.

Turning to `Cn1nccc1C(=O)NC1CCCc2c1cnn2-c1ccccc1F` (centres undefined), the inhibition in [7] is 68.1% (active).

In the case of `O=C(Nc1ccc(NC(=O)c2cccs2)cn1)c1ccco1`, in test [8], the cytotoxicity is 42.1% (inactive). Also, the results for the activity in [9] and in test [10] were 63.1% and 71.5%, respectively.

For the compound `COc1cccc(/C=C/c2ccc3ccccc3n2)c1OC(C)=O`, the cytotoxicity in [8] is 74.4% (active). Moreover, the activity in [9] was 67.2%; in test [10], 60.8%.

Regarding `O=C(/C=C/c1ccc(Cl)c([N+](=O)[O-])c1)c1ccc(O)cc1`, in test [8], the cytotoxicity is 4.1% (inactive). The inhibition in [17] is 103% (active); in test [2] it was 98.9% (active); in [18], -37.9% (inactive); in test [15] it was 20.2% (inactive); in test [16] it was 105% (active); with PEG-3 [3] it was 102%. Besides, the inhibition with PEG-3 [4] came out at 99.1%; in the test on Rat fibroblasts (CREF) [5], 99.1%; in the test with Rat fibroblasts (CREF) [6], 98.7%.

With `COc1ccc(C(=O)Nc2ccccc2C(=O)N/N=C/c2ccc(O)c(OC)c2)cc1`, the cytotoxicity in [8] was 96.5% (active). Further, the inhibition in [11] is 97.3% (active); in test [12], 98.5% (active); in test [13], 102% (active); in the test with Caspase-3 (Homo sapiens), 98.4% (active); in test [14], 83.7% (active).

On to `COc1ccccc1C1C2=C(COC2=O)Nc2cc3c(cc21)OCO3` (centres undefined), for which the inhibition in test [7] is 23.4% (inactive).

Turning to `Cc1ccc(SCCSc2ncccn2)cc1`, the inhibition in test [7] was -64.3% (inactive).

Consider `CC(=O)c1ccc(Oc2cc(C)nc(-n3nc(C)cc3C)n2)cc1`, for which, in [7], the inhibition is 58.9% (active).

For `COc1ccc(-c2csc(Nc3ccccn3)n2)cc1`, in [7], the inhibition is 16.1% (inactive).

Consider `CCOC(=O)c1ccc(NC(=O)Cn2cnc3cc(C)c(C)cc32)cc1`, for which the inhibition in test [7] was 66.2% (active).

Regarding `COc1cc(SC)ccc1C(=O)Nc1cc(C)ccn1`, the cytotoxicity in test [8] is 53.4% (active). Moreover, the inhibition in test [11] was 39.8% (inactive); in [12] it was 40.9% (inactive); in test [13] it was 78.8% (active); in the test with Caspase-3 (Homo sapiens) it was 43.8% (inactive); in [14] it was 51% (active).

As for `Cc1ccc(-c2nc3ccccc3[nH]2)cc1N`, in [8], the cytotoxicity is 49.3% (inactive). For the same compound, the inhibition is 91.6% (active) in test [11]; 92% (active) in test [12]; 102% (active) in [13]; 96.7% (active) with Caspase-3 (Homo sapiens); 92.3% (active) in test [14].

As to `COc1ccc(-c2cn3ccc(C)cc3n2)cc1`, the cytotoxicity in test [8] was 89.4% (active). Further, the inhibition in [11] is -5.4% (inactive); in test [12], 88.1% (active); in [13], 99.5% (active); with Caspase-3 (Homo sapiens), 95.2% (active); in [14], 91.2% (active). In addition, the figures for the activity in test [9] and in test [10] were 82.7% and 81.1%, respectively.

Consider `O=c1oc(/C=C/c2ccccc2)nc2ccccc12`, for which the cytotoxicity in [8] is 57.5% (active). Further, the activity in test [9] was 76.2%; in test [10], 79.7%.
